# Pf apPOL inh: Pf-apPOL DNA polymerase inhibition; AID 1794808; inhibition, % at 10 µM; Recombinant Pf-apPOL, molecular beacon fluorescence, 1.5 h; actives 0.25% (n = 210,000)
# mHTT CaM bind: mHTT-calmodulin interaction abrogation; P42858; AlphaScreen His-mHTT/GST-CaM binding, luminescence; inhibition, % at 15 µM; actives 3.6% (n = 190,000);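 also: 0% = both proteins with DMSO and 100% = one protein alone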
# The depositor's hits bear a star; i = inactive; x = no result shown. The sample as a whole holds a higher share of hits than the screen did. Rule as the data show it: active = inhibition above about 50%; inactive = the rest.
SMILES,Pf apPOL inh,mHTT CaM bind
CN(C)c1ccc(Nc2nc(-c3ccc(Cl)c(Cl)c3)cs2)cc1,-1,82*
Cn1c(C(=O)NCCCN2CCCCC2)cc2c1CCN(Cc1ccccc1)C2,7,93*
COc1ccc(CCNS(=O)(=O)c2ccc(C)cc2)cc1OC,-5,-6
COc1ccc(NC(NC(=O)c2cccs2)C(=O)c2ccccc2)cc1 (stereo not drawn),-1,40
Cc1ccc2[nH]c3c(cc(O)c4c(=O)c5ccccc5c(=O)c43)sc2c1,2,4
COC(=O)c1ccc(Oc2coc3cc(OC(=O)c4ccccc4)ccc3c2=O)cc1,-5,1
CC(=O)N1CCC2(CC1)N=C(c1ccccc1O)CC(c1ccc(F)c(Cl)c1)N2 (stereo not drawn),-2,69*
Cc1ccc(CNC(=O)c2ccc(Cl)cc2Cl)cc1,65*,-7
CCC(CO)Nc1ncc([N+](=O)[O-])c(N)n1 (stereo not drawn),-4,-20
COc1cccc(NC(=O)C2CC(=O)N(CCc3c[nH]c4ccc(Cl)cc34)C2)c1 (stereo not drawn),-2,19
CCCC1CCC2(CCCN2CCOC(=O)Nc2cccc(Cl)c2)CC1 (stereo not drawn),-7,95*
Cc1cc(C)cc(NC(=O)C2CCN(c3cnc(N4CCCCC4)nc3)CC2)c1,1,-6
Nc1ccccc1S(=O)(=O)Nc1cccc2cccnc12,-19,100*
COc1ccc(C2CC(C(F)(F)F)n3nc(C(=O)Nc4cc(C)ccc4O)cc3N2)cc1 (stereo not drawn),-14,12
O=C1OC(c2ccccc2)(c2ccccc2)c2ccccc21,1,x
O=C1CCC(=O)N1c1ccc(NC2CCCc3ccccc32)c([N+](=O)[O-])c1 (stereo not drawn),-14,66*
COc1cccc(C(=O)N2CCc3c(c(C(=O)NCc4ccccc4)nn3C)C2)c1,-5,69*
COc1ccc(C(NC(=O)C(C)C)c2ccc3cccnc3c2O)cc1 (stereo not drawn),10,100*
NC(=O)CSc1nnc2c3ccccc3n(CCc3ccccc3)c2n1,0,13
O=C(c1cccc(N2CCNC(c3ccccc3)C2)n1)N1CCSCC1 (stereo not drawn),-2,-2
Cc1ccccc1NC(=O)N1CCCC1c1c(C)noc1C (stereo not drawn),-1,-2
COc1ccc(O)c(C2Oc3ccccc3C3CC(c4cccs4)=NN32)c1 (stereo not drawn),3,49
Cc1cccc(C)c1NC(=O)CN1CCC2(CC1)N=C(c1ccc(F)cc1)C(=O)N2,-2,8
CCCC(C(=O)O)N1C(=O)C(=Cc2cccc(OC)c2OC)SC1=S (stereo not drawn),-28,22
NC(=O)CN(c1ccc(Cl)cc1Cl)S(=O)(=O)c1ccccc1,-6,1
SMILES,Pf apPOL inh,mHTT CaM bind
CC(=O)N(C1=C(N2CCCC2)C(=O)c2ccccc2C1=O)c1ccc(F)c(F)c1,-4,100*
O=c1c2ccccc2ncn1CCCOc1cccc(Br)c1,-11,-4
COc1ccc(S(=O)(=O)N2CCc3nc(NC(=O)c4cnccn4)sc3C2)cc1,-6,-5
CC(C(=O)Nc1ccccn1)N1C(=O)C2C3C=CC(C3)C2C1=O (stereo not drawn),2,3
COc1ccc(N2CCCS2(=O)=O)cc1NC(=O)C1CC1,-5,-5
CCn1ccc(C(=O)N2CCC(n3c(-c4ccc(OC)cc4)nc4cccnc43)C2)n1 (stereo not drawn),5,1
CNC(=O)Nc1cccnc1N1CCCCC1,-7,5
CN1C(=CC=C2C(=O)Oc3ccccc3C2=O)C(C)(C)c2ccccc21,i,-7
Oc1c(CN2CCCCC2)cc(Cl)c2cccnc12,-7,100*
N#C/C(=C\c1ccc(-c2ccccc2[N+](=O)[O-])o1)c1nn(CCO)c(N)c1C#N,-6,72*
Nc1ccc2nc(C(F)(F)F)[nH]c2c1,x,-1
Cc1ccccc1CC(=O)N1CCN(c2cc(-c3cccnc3)[nH]n2)CC1,-2,-6
CCOc1cc2c(c([N+](=O)[O-])c1)NC(c1ccccc1F)C1CC=CC21 (stereo not drawn),-2,95*
Cc1cc(=O)[nH]c(-n2nc(C)cc2NC(=O)c2snnc2C)n1,-3,-13
COc1ccc(OC)c(/C=C2\C(=O)Nc3ccc(Br)cc32)c1,-1,54*
CCOc1ccc(-n2nc(C(=O)N(C)Cc3ccccc3)c3ccccc3c2=O)cc1,-4,21
O=C1C(=O)N(c2cccnc2)C(c2ccccc2[N+](=O)[O-])C1=C(O)c1ccc(Cl)cc1 (stereo not drawn),-218,88*
COCCNC(=O)NCCC1CCN(S(=O)(=O)c2ccc(C)cc2)CC1,3,55*
CCCCCCN1C[C@@H](n2cc(-c3ccc(F)cc3)nn2)[C@H](O)C[C@@H]1c1ccc(OC)cc1,-7,4
CCC1=NN(C(=O)c2ccc(Cl)cc2)C(O)(c2ccc(Br)cc2)C1 (stereo not drawn),-12,85*
O=C1Nc2ccc(Br)cc2C12NN=C(c1ccccc1)S2 (stereo not drawn),0,100*
O=C(CCCc1ccccc1)N1CCCn2nc(-c3ccc(Cl)cc3)cc2C1,0,88*
O=C(O)C1Cc2c([nH]c3ccccc23)C(c2cc(Br)ccc2O)N1 (stereo not drawn),-3,57*
Cc1ccc(Oc2nccnc2N2CCCC(C(=O)Nc3ccc(Cl)cc3)C2)cc1 (stereo not drawn),-6,-6
O=C1OC(c2ccccc2Cl)=N/C1=C\c1c(F)cccc1Cl,-5,-5
SMILES,Pf apPOL inh,mHTT CaM bind
COc1ccc(NC(=O)CN2C(=O)C(c3ccc(C)cc3)=NC23CCCCC3)cc1,-9,-1
COc1ccc(-c2nnc(Nc3ccc(OC)c(C(N)=O)c3)c3ccccc23)cc1,-5,60*
O=C(Nc1ccc(O)cc1)C1CC=CCC1 (stereo not drawn),0,70*
COc1cccc(-c2nc(-c3ccc4ncn(C)c4c3)no2)c1,-6,-8
Cc1ccccc1/C=C1\C(=O)Nc2ccc(F)cc21,-10,100*
C=CCn1c(C(=O)NCCC)cc2sccc21,-3,0
CCCCC(=O)Nc1c(-c2cccc(Cl)c2)nc2ccc(C)cn12,-2,40
Cc1cc(S(=O)(=O)NC2CCCCC2)ccc1Cl,-4,-8
COc1ccc(-c2csc(Nc3cccnc3)n2)cc1,11,x
Cc1ccc(C(=O)N2CCC(CC(=O)NCCc3c[nH]c4ccc(Cl)cc34)CC2)cc1,-7,10
O=C(Cn1cc2c(n1)CCCCCC2)NCCc1ccc(Cl)cc1,-1,2
CC(C)C(C(=O)Nc1ccccc1[N+](=O)[O-])N1C(=O)c2ccccc2C1=O (stereo not drawn),0,13
COc1ccc(Cl)cc1Nc1ncnc2sc3c(c12)CCC(C)C3 (stereo not drawn),1,-6
CCCC(=O)NC(c1cccs1)c1cc(Cl)c2cccnc2c1O (stereo not drawn),-5,100*
Cc1ccc(C(=O)N2CCN(c3nnc4cccc(C)n34)CC2)s1,-6,0
O=C(NCC(O)c1ccc(C(F)(F)F)cc1)C(c1ccccc1)c1ccccc1 (stereo not drawn),-6,86*
Cc1ccc(OCCn2c(SCC(N)=O)nc3ccccc32)cc1,2,17
Cc1nnc(-c2cccn2CC(=O)NCc2ccccc2Cl)o1,-2,-6
O=C(NC1CCCC1)c1ccc2ncc3c(=O)n(-c4ccc(F)cc4)[nH]c3c2c1,0,3

# Source: PubChem
